“And” between values parts separate entries of the source, which are not always exact repeats. Equal entries are not always repeated. A number with no mark means an inactive call. Inconclusive results are not listed. Entries that show only a call come without a potency. The source made the active and inactive calls. Unless noted, calls follow the shape of the full dose curve.
Assays:
[1] = Nuclear factor erythroid 2-related factor 2/antioxidant responsive element (Nrf2/ARE) small molecule agonists: qHTS cell viability counter screen in human keratinocytes (AID 1919968; active = well fitted curve in the direction sought with a large enough effect in the repeat runs; an effect the other way counts as inactive or inconclusive; also: nearly all actives have a fitted effect of over 55% in size; also: potency is read from the fitted curve at half-maximal effect)
How it was run: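 Cells of the KeratinoSens line were plated at 1,500 per well and left for 5 h before compound transfer from DMSO stocks. After a 23 h incubation (37 C, 5% CO2), CellTiter-Fluor was added. Signal was taken as fluorescence intensity 1 h later.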

[2] = Nuclear factor erythroid 2-related factor 2/antioxidant responsive element (Nrf2/ARE) small molecule agonists: luciferase reporter gene qHTS assay in human keratinocytes (AID 1919969); also: nearly all actives have a fitted effect of over 35% in size; also: potency is read from the fitted curve at half-maximal effect
[3] = target: Gonadotropin-releasing hormone receptor (Homo sapiens) (UniProt P30968); experiment: Human gonadotropin-releasing hormone receptor (GnRHR) small molecule agonists, calcium flux assay in GnRHR-HEK293 cells (AID 1920063); also: nearly all actives have a fitted effect of over 35% in size
How it was run: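 Compounds dissolved in DMSO are pin-transferred onto dye-loaded GnRHR-HEK293 cells, which were seeded 18 h before at 37 C/5% CO2. Calcium signal is read as fluorescence intensity at 1 s intervals for 3 min.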

[4] = target: KiSS-1 receptor (Homo sapiens) (UniProt Q969F8); experiment: Human kisspeptin (KISS1R) small molecule agonists, calcium flux assay in KISS1R-HEK293 cells (AID 1920064; active = well fitted curve in the direction sought with a large enough effect in the repeat runs; an effect the other way counts as inactive or inconclusive)
How it was run: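 Cell line: HEK293, stable human KISS1R. Dye loading 1 h at 37 C after 18 h culture. Read: kinetic fluorescence, 480/540 nm, 3 min at 1 s intervals.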

[5] = G protein-coupled receptor (GPCR) small molecule agonists, calcium flux assay: HEK293 wild type cell line counter screen (AID 1920065)
How it was run: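 Tox21 10K compounds, 15 concentrations each in triplicate, pin-transferred in DMSO onto dye-loaded cells; kinetic read at 480/540 nm for 3 min, 1 s intervals.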

[6] = p53 small molecule agonists, cell-based qHTS assay with human liver microsomes (AID 1963577)
How it was run: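 p53RE-bla cells, 4,000/well, compound added after 5 h, with human liver microsomes 0.5 mg/mL and NADPH 0.5 mg/mL final; 16 h at 37 C, then LiveBLAzer 2 h RT, fluorescence.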

[7] = p53 small molecule agonists, cell-based qHTS assay with rat liver microsomes (AID 1963578)
How it was run: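 p53RE-bla cells, 4,000/well, pre-incubated 5 h, then given compounds plus rat liver microsomes (0.5 mg/mL final) and NADPH (0.5 mg/mL final). Incubation 16 h at 37 C; beta-lactamase reporter read by LiveBLAzer fluorescence after 2 h at room temperature.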

[8] = p53 small molecule agonists, cell-based qHTS assay with human liver microsomes: qHTS cell viability counter screen (AID 1963579); also: nearly all actives have a fitted effect of over 45% in size
How it was run: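 p53RE-bla cells, 4,000/well, dosed 5 hours after plating, with human liver microsomes (0.5 mg/mL final) plus NADPH (0.5 mg/mL final), 16 hours at 37 C. Viability read as CellTiter-Glo luminescence after 30 min at room temperature.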

[9] = p53 small molecule agonists, cell-based qHTS assay with rat liver microsomes: qHTS cell viability counter screen (AID 1963580); also: nearly all actives have a fitted effect of over 45% in size
How it was run: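 Rat liver microsome (0.5 mg/mL final) and NADPH (0.5 mg/mL final) co-incubation with compounds for 16 h at 37 C on HCT-116 p53RE-bla cells; cytotoxicity taken from intracellular ATP luminescence.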

[10] = p53 small molecule agonists, cell-based qHTS assay: qHTS cell viability counter screen (AID 1963581); also: nearly all actives have a fitted effect of over 45% in size
How it was run: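 ATP content measured by luminescence in HCT-116 p53RE-bla cells treated 16 h at 37 C, same wells as the reporter screen.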

[11] = p53 small molecule agonists, cell-based qHTS assay (AID 1963582; active = well fitted activation curve with a large enough effect in the signal ratio in the repeat runs, not every such curve was filed as active; the % refers to the signal ratio)
How it was run: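 16 h compound exposure (37 C) of p53 response element–bla cells, preceded by 5 h recovery at 37 C/5% CO2; read-out via LiveBLAzer B/G FRET substrate, 2 h RT, fluorescence intensity.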

[12] = target: 5-hydroxytryptamine receptor 2A (Homo sapiens) (UniProt P28223); experiment: 5-hydroxytryptamine receptor 2A (HTR2A) small molecule antagonists, cell-based qHTS assay (AID 1963586); also: nearly all actives have a fitted effect of over 45% in size
How it was run: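 CHO cells stably expressing human HTR2A were plated for 18 h at 37 C, then loaded with calcium dye for 1 h. Compounds were preincubated 5 min at room temperature before DOI (4 nM solution) was added. Kinetic fluorescence was read for 3 min.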

[13] = target: 5-hydroxytryptamine receptor 2A (Homo sapiens) (UniProt P28223); experiment: 5-hydroxytryptamine receptor 2A (HTR2A) small molecule agonists, cell-based qHTS assay (AID 1963587); also: nearly all actives have a fitted effect of over 30% in size
How it was run: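 Kinetic calcium-flux fluorescence (2 min, 1 sec intervals) after compound addition in agonist mode. HTR2A-CHO cells were cultured 18 h, then dye-loaded 1 h at 37 C.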

[14] = target: Muscarinic acetylcholine receptor M1 (Homo sapiens) (UniProt P11229); experiment: Cholinergic receptor muscarinic 1 (CHRM1) small molecule antagonists, cell-based qHTS assay (AID 1963588); also: nearly all actives have a fitted effect of over 40% in size
How it was run: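 Compounds were tested at 15 concentrations in three independent runs. Dye-loaded CHRM1-CHO cells were exposed 5 min at room temperature before stimulation by acetylcholine added at 50nM. Intracellular calcium was read kinetically on FDSS for 3 min.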

[15] = target: Muscarinic acetylcholine receptor M1 (Homo sapiens) (UniProt P11229); experiment: Cholinergic receptor muscarinic 1 (CHRM1) small molecule agonists, cell-based qHTS assay (AID 1963589); also: nearly all actives have a fitted effect of over 35% in size
How it was run: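 Homogeneous fluorescence calcium flux, agonist mode. Human M1-expressing CHO cells; compound dosed at 15 concentrations, three independent runs; signal sampled every 1 sec.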

[16] = cAMP Responsive Elements (CRE) small molecule agonists, cell-based qHTS assay (AID 1963590)
How it was run: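 HEK 293T cells stably bearing CRE-bla were plated at 2,000 cells per well and rested 18 h. Compounds, positive controls or DMSO were added for 3 h at 37 C. LiveBLAzer B/G substrate was then loaded for 2 h at room temperature.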

[17] = cAMP Responsive Elements (CRE) small molecule antagonists, cell-based qHTS assay (AID 1963591; active = well fitted inhibition curve with a large enough effect in the signal ratio in the repeat runs, not every such curve was filed as active; the % refers to the signal ratio)
How it was run: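 First, CRE-bla HEK293T cells settled 18 h at 37 C. Next, compound and 0.25 uM final NKH477 were applied for 3 h. Last, LiveBLAzer B/G substrate was loaded for 2 h at room temperature.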

[18] = target: Beta-2 adrenergic receptor (Homo sapiens) (UniProt P07550); experiment: Adrenergic beta2 receptor (ADRB2) small molecule antagonists, cell-based qHTS assay (AID 1963592); also: series mostly up to about 92 µM; nearly all actives have a fitted effect of over 50% in size
How it was run: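 Assay format: CHO-ADRB2 cells, 18-20hr seeding at 37C/5% CO2, then compound plus 1nM isoproterenol agonist mix for 0.5hr RT. Homogeneous time-resolved fluorescence cAMP detection after 1hr, expressed as 665/615 nm ratio.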

[19] = target: D(2) dopamine receptor (Homo sapiens) (UniProt P14416); experiment: Dopamine D2 receptor (DRD2) small molecule agonists, cell-based qHTS assay (AID 1963594); also: nearly all actives have a fitted effect of over 35% in size
How it was run: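 cAMP accumulation in DRD2-HEK293 cells measured by HTRF after 1 h detection; compounds added 10 min before NKH477 (200nM […]) forskolin-analogue stimulation, 30 min at room temperature, with Ro20-1724 present at 0.1 mM final.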

[20] = target: D(2) dopamine receptor (Homo sapiens) (UniProt P14416); experiment: Dopamine D2 receptor (DRD2) small molecule antagonists, cell-based qHTS assay (AID 1963595; active = well fitted inhibition curve with a large enough effect in the signal ratio in the repeat runs, with a control signal flat; the % refers to the signal ratio)
How it was run: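 Stable D2 receptor HEK293 line, 24 h after seeding. Compound preincubated 10 min, then quinpirole (12 nM) with forskolin analogue NKH477 (200 nM), 30 min, room temperature. Detection by time-resolved FRET of cAMP.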

KiSS-1 receptor (Homo sapiens), sequence (Q969F8 whole entry, looked up): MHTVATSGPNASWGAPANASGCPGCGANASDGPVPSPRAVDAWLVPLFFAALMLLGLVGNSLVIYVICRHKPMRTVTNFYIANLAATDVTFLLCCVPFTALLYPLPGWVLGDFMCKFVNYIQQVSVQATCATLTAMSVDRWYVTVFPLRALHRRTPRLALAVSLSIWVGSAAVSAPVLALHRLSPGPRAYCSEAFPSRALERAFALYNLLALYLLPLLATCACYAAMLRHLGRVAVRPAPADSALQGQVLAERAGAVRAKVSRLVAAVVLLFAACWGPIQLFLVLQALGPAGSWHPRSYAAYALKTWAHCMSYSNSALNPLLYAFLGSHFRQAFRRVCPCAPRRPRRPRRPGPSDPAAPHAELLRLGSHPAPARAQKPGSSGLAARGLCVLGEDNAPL
Muscarinic acetylcholine receptor M1 (Homo sapiens), sequence (P11229 whole entry, looked up): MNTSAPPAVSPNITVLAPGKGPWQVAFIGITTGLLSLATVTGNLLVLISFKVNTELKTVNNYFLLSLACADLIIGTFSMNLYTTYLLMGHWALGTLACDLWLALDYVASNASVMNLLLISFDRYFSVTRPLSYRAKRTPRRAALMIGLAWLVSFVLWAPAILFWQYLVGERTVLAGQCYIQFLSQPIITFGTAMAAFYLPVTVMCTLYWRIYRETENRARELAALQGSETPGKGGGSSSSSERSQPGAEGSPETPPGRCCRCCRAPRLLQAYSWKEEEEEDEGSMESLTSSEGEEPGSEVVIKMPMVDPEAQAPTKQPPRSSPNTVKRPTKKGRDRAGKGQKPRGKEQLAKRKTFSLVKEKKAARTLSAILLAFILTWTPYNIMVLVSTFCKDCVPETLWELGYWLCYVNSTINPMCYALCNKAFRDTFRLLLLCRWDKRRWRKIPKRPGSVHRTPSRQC
5-hydroxytryptamine receptor 2A (Homo sapiens), sequence (P28223 whole entry, looked up): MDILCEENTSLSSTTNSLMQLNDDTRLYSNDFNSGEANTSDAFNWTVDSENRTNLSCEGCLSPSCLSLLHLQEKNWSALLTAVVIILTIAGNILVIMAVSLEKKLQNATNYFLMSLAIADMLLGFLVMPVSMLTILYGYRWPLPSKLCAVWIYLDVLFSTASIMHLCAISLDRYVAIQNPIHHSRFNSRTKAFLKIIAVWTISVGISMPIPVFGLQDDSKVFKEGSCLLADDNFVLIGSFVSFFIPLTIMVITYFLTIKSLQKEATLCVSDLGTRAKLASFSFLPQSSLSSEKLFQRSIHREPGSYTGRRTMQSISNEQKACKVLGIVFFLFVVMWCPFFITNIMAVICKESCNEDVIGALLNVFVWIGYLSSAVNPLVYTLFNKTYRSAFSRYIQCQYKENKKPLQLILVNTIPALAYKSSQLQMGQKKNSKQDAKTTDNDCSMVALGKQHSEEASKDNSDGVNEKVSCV
Gonadotropin-releasing hormone receptor (Homo sapiens), sequence (P30968 whole entry, looked up): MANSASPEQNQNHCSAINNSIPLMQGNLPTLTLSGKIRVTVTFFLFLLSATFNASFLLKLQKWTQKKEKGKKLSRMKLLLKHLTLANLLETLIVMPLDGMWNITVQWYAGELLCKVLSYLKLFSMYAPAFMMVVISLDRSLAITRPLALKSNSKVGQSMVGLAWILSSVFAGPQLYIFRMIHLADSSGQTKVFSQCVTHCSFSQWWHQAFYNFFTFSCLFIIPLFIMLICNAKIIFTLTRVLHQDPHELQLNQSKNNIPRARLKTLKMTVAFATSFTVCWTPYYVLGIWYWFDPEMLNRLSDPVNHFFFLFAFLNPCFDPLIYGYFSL
Beta-2 adrenergic receptor (Homo sapiens), sequence (P07550 whole entry, looked up): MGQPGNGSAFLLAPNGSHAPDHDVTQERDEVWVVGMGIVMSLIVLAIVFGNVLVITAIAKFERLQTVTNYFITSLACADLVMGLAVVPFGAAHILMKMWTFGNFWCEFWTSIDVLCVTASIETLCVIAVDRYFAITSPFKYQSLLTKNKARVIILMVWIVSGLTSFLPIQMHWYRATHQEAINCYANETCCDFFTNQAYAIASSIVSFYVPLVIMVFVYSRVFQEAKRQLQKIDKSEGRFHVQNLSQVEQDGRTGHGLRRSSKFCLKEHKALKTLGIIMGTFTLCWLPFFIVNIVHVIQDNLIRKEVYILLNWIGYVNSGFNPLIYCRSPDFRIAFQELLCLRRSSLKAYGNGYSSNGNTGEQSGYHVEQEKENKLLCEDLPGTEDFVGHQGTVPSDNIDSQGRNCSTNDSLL
D(2) dopamine receptor (Homo sapiens), sequence (P14416 whole entry, looked up): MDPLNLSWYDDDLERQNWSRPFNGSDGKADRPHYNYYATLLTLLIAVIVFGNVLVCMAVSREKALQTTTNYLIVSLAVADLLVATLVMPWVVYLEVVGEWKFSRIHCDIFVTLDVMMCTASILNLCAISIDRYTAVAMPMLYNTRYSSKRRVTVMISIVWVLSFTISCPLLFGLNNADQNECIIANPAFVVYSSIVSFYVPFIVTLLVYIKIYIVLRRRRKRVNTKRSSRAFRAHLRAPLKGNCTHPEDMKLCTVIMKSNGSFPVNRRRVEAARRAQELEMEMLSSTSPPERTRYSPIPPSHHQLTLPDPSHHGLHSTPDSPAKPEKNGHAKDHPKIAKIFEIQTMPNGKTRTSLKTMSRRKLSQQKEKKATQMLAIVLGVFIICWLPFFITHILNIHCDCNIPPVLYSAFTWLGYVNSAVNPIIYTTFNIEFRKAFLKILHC

Row | Compound | Potency [1] | Potency [2] | Potency [3] | Potency [4] | Potency [5] | Potency [6] | Potency [7] | Potency [8] | Potency [9] | Potency [10] | Potency [11] | Potency [12] | Potency [13] | Potency [14] | Potency [15] | Potency [16] | Potency [17] | Potency [18] | Potency [19] | Potency [20]
1 | C#CCOC(=O)/C=C(C)/C=C/CC(C)CCCC(C)C (stereo not given) | inactive | inactive | inactive | inactive | inactive | inactive | inactive | inactive | inactive | inactive | inactive | inactive | inactive | inactive | inactive | inactive | inactive | inactive | inactive | inactive
2 | Brc1ccc(Oc2cc(Br)c(Br)cc2Br)c(Br)c1 | inactive | 12.3 µM (active) | inactive | inactive | inactive | inactive | inactive | inactive | inactive | inactive | inactive | inactive | inactive | inactive | inactive | inactive | inactive | inactive | inactive | inactive
3 | BrCCc1ccccc1 | inactive | inactive | inactive | inactive | inactive | inactive | inactive | inactive | inactive | inactive | inactive | inactive | inactive | inactive | inactive | inactive | inactive | inactive | inactive | inactive
4 | NNC(=S)NN | 6.28 µM (active) and 30.6 µM (active) | 2.5 µM (active) | inactive | inactive | inactive | inactive | inactive | inactive | inactive | inactive | inactive | inactive | inactive | inactive | inactive | inactive | inactive | inactive | inactive | inactive
